GAA850 FXN act – increases GAA850 frataxin promoter reporter activity | HEK293 lucGAA850 FXN promoter luciferase reporter, 24 h; percent of 10 µM SAHA response | activation, % at 6 µM | actives 0.56% (n = 360,000) | AID 540364;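 active = activation above the average of all compounds screened plus 3 SD, cutoff fixed separately per campaign, cut at about 7.5% in these data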;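 note: 0% = DMSO wells and 100% = 10 µM SAHA wells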
HSP90 refold inh – HSP90 refolding inhibition in rabbit reticulocyte lysate. luciferase refolding luminescence, 3 h. inhibition, % at 5.6 µM. actives 0.91% (n = 290,000). AID 1789;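 active = inhibition above the screen-wide mean plus 3 SD, computed separately per campaign, cut at about 16% in these data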;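 note: 0% = DMSO wells and 100% = 60 µM geldanamycin wells; inhibitors lower the luminescence because luciferase stays unfolded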
HSF1 activator – increases HSF-1 driven luciferase reporter signal | actives 1.7% (n = 300,000) | AID 504408 | activation, % at 9 µM | NIH3T3-HGL HSF-1 luciferase reporter, MG132, 8 h; 100% = twice DMSO control signal;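 active = mean replicate activation of at least 50% with a set share of replicates each reaching 50%; inconclusive = only one of those two conditions met; inactive = mean below 50% and too few replicates reaching it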;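 note: 0% = median of the neutral control wells and 100% = twice that signal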
HSF1 inh – HSF1 inhibition; NIH3T3-HGL HSE-luciferase, MG132-induced, luminescence 8 h; active compounds read low; activity change, negative = inhibition, % at 7.5 µM (by protocol); actives 0.77% (n = 300,000); AID 2098;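 active = more than half of replicate wells show activity change below -50%, luminescence cut by over half; inconclusive = some wells, but at most half, below -50%; inactive = no replicate well below -50%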;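 note: luciferase reports HSF-1 transcriptional activity via heat shock element; 0% = median of DMSO wells and -100% = zero luminescence signal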
AHR act – activators of human aryl hydrocarbon receptor; AHR-responsive luciferase reporter cells, luminescence; activation, % at 5 µM; actives 2.5% (n = 320,000); in the data active = activation above about 47%;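 note: 0% = vehicle wells and 100% = reference agonist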
NR0B1 inh – NR0B1 (DAX1) inhibition. HEK293 Gal4-DAX1 luciferase reporter, luminescence. actives 0.99% (n = 340,000). inhibition, % at 6.75 µM. AID 504766;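 active = inhibition above the mean over all tested compounds plus 3 SD, cut at about 4.2% in these data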;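 note: 0% = DAX1-transfected cells with DMSO and 100% = empty-vector control cells with DMSO; inhibition shows as a rise in luminescence from relieved DAX1 repression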
Target sequence (P51843 207-470 limits assumed): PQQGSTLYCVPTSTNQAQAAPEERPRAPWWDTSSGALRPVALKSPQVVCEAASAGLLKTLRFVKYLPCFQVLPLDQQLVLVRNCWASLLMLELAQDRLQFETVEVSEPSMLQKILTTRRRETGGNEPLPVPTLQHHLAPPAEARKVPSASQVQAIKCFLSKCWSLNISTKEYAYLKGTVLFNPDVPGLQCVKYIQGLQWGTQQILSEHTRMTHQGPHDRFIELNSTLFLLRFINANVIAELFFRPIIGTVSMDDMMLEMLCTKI
The depositor's hits bear a star; ? = inconclusive; . = no result given. Compounds with a hit are over-represented: about 5.9% of the library has one in this group of screens.

SMILES	GAA850 FXN act	HSP90 refold inh	HSF1 activator	HSF1 inh	AHR act	NR0B1 inh
CCOC(=O)Cc1csc(NC(=O)c2c(C)noc2C)n1	3	0	-13	-3	16	0
O=C1/C(=C/c2ccc([N+](=O)[O-])cc2)C=C(c2ccccc2)N1c1ccc(O)cc1	-4	-2	95*	45	3	0
COC(=O)CSc1nc2cc3c(cc2cc1C)OCO3	1	0	-2	-6	1	-1
COc1cccc(CN(C)C(=O)c2ccc(COc3ccc(Cl)cc3)cc2)c1OC	3	1	55*	31	0	2
Cc1ccc(-c2nc(-c3ccncc3)no2)cc1	4	9	44	11	.	3
CCCc1[nH]n(-c2ccc([N+](=O)[O-])cc2)c(=O)c1C(C)=NCc1ccncc1	1	0	-7	3	-3	-2
NNc1nc(-c2ccccc2)cc(-c2ccccc2O)n1	-1	4	-18	-1	13	-1
Cc1cc(C)n(-c2nc3ccccc3c(=O)n2OCc2ccc(F)cc2)n1	1	-2	3	-6	54*	0
Nc1nc(-c2ccc3ccccc3c2)cs1	7	-3	67*	18	6	1
COC(=O)Cc1[nH]c(=O)[nH]c1C(=O)OC	-1	1	-12	-7	1	4.6*
COCC(=O)Nc1nc(-c2ccccc2)ns1	2	2	14	-9	47*	1
O=C(Nc1ccnc(-c2ccncc2)n1)C1CC1	2	6	-3	-3	52*	-1
C=CCNC(=O)C1CC(=O)N(c2ccc(OCC(=O)Nc3ccccc3)cc2)C1 (stereo unspecified)	5	-3	53*	21	9	1
Cc1cc2cc(C)c3nnc(SCc4ccccn4)n3c2cc1C	1	-5	25	-4	73*	-1
COc1ccccc1N1CCN(C(CNS(=O)(=O)c2ccccc2)c2ccccc2)CC1 (stereo unspecified)	0	-1	57*	6	4	1
CN(C(=O)COC(=O)COc1ccc2c(c1)CCC2)c1c(N)n(Cc2ccccc2)c(=O)[nH]c1=O	-1	.	-2	-6	1	0
NC(=O)c1oc2ccccc2c1NC(=O)c1ccc([N+](=O)[O-])o1	1	3	-34	-32	11	-2
CCC1CCCCN1c1ccc([N+](=O)[O-])cc1/C=N/NC(=O)Cn1c2ccccc2c(=O)c2ccccc21 (stereo unspecified)	-1	3	4	-2	0	6.0*
O=C1CCCC/C1=N\Nc1ccc(C2CCCCC2)cc1	.	2	-59	-56*	-4	.
CSc1n[nH]c(=O)n1C1CCCCC1	0	4	-7	-2	-2	6.0*
O=c1c2cc(N3CCOCC3)ccc2[nH]c(=S)n1Cc1ccc(Cl)cc1	4	5	56*	17	36	1
CCN(CC)S(=O)(=O)c1cccc(C(=O)NC(C(=O)NNC(=O)c2ccccc2F)C(C)C)c1 (stereo unspecified)	1	.	.	.	.	0
CCOC(=O)c1ccc(NC(=S)NCCc2ccccc2F)cc1	-2	1	-34	-29	0	0
O=C(N/N=C/c1ccccn1)c1cc(-c2ccc3ccccc3c2)n[nH]1	2	2	24	21	8	1
COCC(=O)N(C)C[C@H]1Oc2ncc(C#C[C@H](C)O)cc2C(=O)N([C@@H](C)CO)C[C@H]1C	-1	.	.	.	.	1
SMILES	GAA850 FXN act	HSP90 refold inh	HSF1 activator	HSF1 inh	AHR act	NR0B1 inh
O=C(NC1CC(=O)c2sccc21)c1ccc(Cl)cc1Cl (stereo unspecified)	6	-5	34	16	9	1
S=C(Nc1ccccc1Cl)N1CCC(c2ccccc2)C1 (stereo unspecified)	4	-3	24	13	6	4.6*
Cc1cccc(/C=N/NC(=O)Cc2ccc(Cl)cc2)c1O	1	-4	3	3	52*	0
S=c1nc(C2COc3ccccc3O2)[nH][nH]1 (stereo unspecified)	2	2	-4	-6	0	-1
COc1ccc(C)cc1NC(=O)c1ccc(OC(F)F)cc1	2	-4	-2	-8	70*	1
COc1c(O)c(=O)n2c3ccccc3c3ccnc1c32	0	.	13	-1	8	1
CCCCC(=O)Nc1ccc(S(=O)(=O)Nc2nccc(C)n2)cc1	-1	0	-10	-13	1	-1
Clc1cccc(/C=N/Nc2nnc(Cl)c3ccccc23)c1	1	-1	57*	50	50*	-1
S=c1[nH]nc(-c2ccc(Cl)cc2Cl)n1-c1ccc2c(c1)OCCO2	2	3	17	-3	-2	0
COCC(=O)Nc1c(C(=O)Nc2cccc(OC)c2)oc2ccccc12	4	1	10	1	70*	1
Nc1nnnn1/N=C/C(Br)=C/c1ccccc1	-13	1	252*	188	4	-3
CC(C)(C)C1CCC(=NNc2nc3ccccc3[nH]2)CC1 (stereo unspecified)	-1	7	-22	-18	20	0
CCCNC(=O)c1cccc(COCC(F)(F)C(F)F)c1	0	-3	-8	-2	-1	0
COc1ccc(C(=O)CSc2nc(C)cc(=O)[nH]2)cc1C	0	2	-81	-76*	10	0
CCNCCNC(=O)c1c(O)c2cccc3c2n(c1=O)CCC3	2	0	-13	1	60*	3
CN(CC(=O)Nc1ccccc1Cl)C(=O)COC(=O)c1ccc([N+](=O)[O-])s1	1	.	.	.	0	0
CCC(C)Sc1nc2c(cnn2-c2ccccc2)c(=O)[nH]1 (stereo unspecified)	2	0	0	5	66*	0
O=C1Nc2ccccc2N(O)N1c1ccc(Cl)cc1	1	2	37	18	16	-2
COC(=O)CCN(c1ccccc1)S(=O)(=O)c1cc(-c2cc(C)no2)ccc1OC	1	-1	14	3	0	0
COc1ccc(/C=C(\C#N)C(=O)NCc2ccccc2)cc1O	0	-1	18	7	1	0
O=C(CNC(=O)c1ccc(F)cc1)Nc1ccccc1C(F)(F)F	2	3	.	.	-1	0
COC(=O)N/N=C(\CCC(=O)O)c1cccs1	4	4	-11	-3	8	3
COc1cccc(C=O)c1OC(=O)N1CCOCC1	1	7	-3	-8	-1	1
Cc1ccc(C(=O)N/N=C\c2cc3c(cc2Br)OCO3)s1	5	2	18	-3	47*	-1
CCc1nc2c(OCc3ccc(C(=O)N(C)C)cc3)cccn2c1N(C)C(=O)Nc1ccccc1OC	-1	.	.	.	.	.
O=C(O)c1ccc(CS(=O)(=O)c2cccc(C(F)(F)F)c2)o1	0	2	-20	-14	-3	4.5*
Cc1c(C(=O)Oc2cccc3ccccc23)cnn1-c1ccccc1	-3	10	-23	-22	6	1
